Assay results reported in PubChem BioAssay (NCI).
This is part of a sample that, as a whole, favours compounds with a hit. Of some 83,000 tested, about 20% had one in any assay.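 Each cell line was grown in a 96-well plate and treated with one concentration of compound for 48 hours. Values below 10 were considered active.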 Values without a mark were called inactive. The source made the active and inactive calls.

Legend:
Assay in all cases: NCI-60 one-dose screen, 48 h (100 = growth as untreated, 0 = no growth, -100 = all killed)
Settings in all cases: 10 µM unless noted
DU-145 prostate = test system: DU-145 prostate
K-562 leukemia = test system: K-562 leukemia
MALME-3M melanoma = test system: MALME-3M melanoma
MDA-MB-231 breast = test system: MDA-MB-231 breast
RXF 393 renal = test system: RXF 393 renal
SF-268 CNS = test system: SF-268 CNS
SF-295 CNS = test system: SF-295 CNS
SF-539 CNS = test system: SF-539 CNS
UACC-257 melanoma = test system: UACC-257 melanoma
M14 melanoma = test system: M14 melanoma
HCT-15 colon = test system: HCT-15 colon
HT29 colon = test system: HT29 colon
SNB-75 CNS = test system: SNB-75 CNS
SNB-19 CNS = test system: SNB-19 CNS
U251 CNS = test system: U251 CNS
PC-3 prostate = test system: PC-3 prostate
SK-MEL-5 melanoma = test system: SK-MEL-5 melanoma
UACC-62 melanoma = test system: UACC-62 melanoma
LOX IMVI melanoma = test system: LOX IMVI melanoma
SK-MEL-28 melanoma = test system: SK-MEL-28 melanoma

SMILES	growth (DU-145 prostate)	growth (K-562 leukemia)	growth (MALME-3M melanoma)	growth (MDA-MB-231 breast)	growth (RXF 393 renal)	growth (SF-268 CNS)	growth (SF-295 CNS)	growth (SF-539 CNS)	growth (UACC-257 melanoma)	growth (M14 melanoma)	growth (HCT-15 colon)	growth (HT29 colon)	growth (SNB-75 CNS)	growth (SNB-19 CNS)	growth (U251 CNS)	growth (PC-3 prostate)	growth (SK-MEL-5 melanoma)	growth (UACC-62 melanoma)	growth (LOX IMVI melanoma)	growth (SK-MEL-28 melanoma)
COc1ccc(Nc2ncccc2/C=C/C(=O)c2cc(OC)c(OC)c(OC)c2)cc1	6.98% (active)	-26.3% (active)	-5.45% (active)	17.3%	-61% (active)	-33.2% (active)	17%	-51.1% (active)	-89.7% (active)	-53.4% (active)	-57.2% (active)	-66.8% (active)	21.4%	33.4%	-95.8% (active)	-15.1% (active)	-25.8% (active)	-24% (active)	-63.6% (active)	-77% (active)
O=C(CSc1nc(-c2ccccc2)cc(=O)[nH]1)Nc1nc(-c2ccccc2)cs1	97.8%	87.7%	110%	116%	87.4%	93.8%	76.4%	113%	94.6%	117%	89.7%	99.1%	85.9%	105%	99.9%	78.8%	85.7%	69.1%	96.6%	111%
COc1ccc2nc(Cl)c(/C=C3\CC(c4ccccc4)=NN(c4ccccc4)C3=O)cc2c1	76.8%	83.9%	45.2%	51.7%	10.9%	51.9%	62.6%	13.1%	75.2%	94.1%	84.5%	82.5%	19.8%	20.3%	55.6%	66.1%	78.2%	71.8%	78.3%	85.8%
CC(=O)ON1CCCC(P(=O)(OCCSC(=O)C(C)(C)C)OCCSC(=O)C(C)(C)C)C1=O (stereo not given)	42.5%	19.4%	17.1%	25.1%	-26.7% (active)	19.2%	55.5%	57.6%	54.2%	34.3%	12.1%	19.3%	52%	19%	6.6% (active)	48.1%	-2.99% (active)	20.4%	25.8%	30.7%
O=C(/C=C/C12c3ccccc3C(c3ccccc31)C1C(=O)NC(=O)C12)c1ccc(Br)cc1 (stereo not given)	46.6%	21.6%	80.5%	52.6%	25.4%	60.6%	71%	77.9%	61.7%	62.6%	36.1%	20.1%	55.7%	51.3%	29.2%	29.8%	67.8%	46.7%	21%	50.6%
Fc1cccc(-c2ccc3c(c2)C2(CCNCC2)CN3)c1	105%	92.6%	109%	91.2%	121%	98.8%	95.4%	98.8%	126%	109%	94.9%	93.1%	92%	112%	107%	98.1%	97.4%	87.4%	92.2%	116%
O=C1C(Nc2ccccn2)=C(I)C(=O)c2ncccc21	-93.6% (active)	1.75% (active)	-99.6% (active)	-31.8% (active)	-60.8% (active)	-33.1% (active)	-31.6% (active)	-98% (active)	-27.9% (active)	-84.5% (active)	-60% (active)	-14.5% (active)	-94.3% (active)	0% (active)	-82.4% (active)	6.61% (active)	-98.9% (active)	-68% (active)	-72.7% (active)	-36.7% (active)
COc1ccc(-c2nc3c(N)c(CO)cnc3s2)cc1	86.6%	97.2%	101%	94.4%	74.7%	76.2%	93.1%	89.7%	110%	99.4%	93.8%	97.7%	82.9%	97.2%	88.6%	91.8%	82.7%	92.7%	81.9%	98.5%
CCCC(CC)(C(=O)Nc1ccc2nc(C)cc(N)c2c1)C(=O)Nc1ccc2nc(C)cc(N)c2c1	111%	102%	105%	100%	117%	113%	108%	102%	99.7%	96.6%	110%	99.1%	100%	103%	107%	95.8%	99.5%	102%	100%	110%
O=S1(=O)C=C(c2ccccc2)C(c2ccccc2)=C1	9.89% (active)	4.11% (active)	-32.6% (active)	11%	-86.8% (active)	3.46% (active)	73.5%	9.24% (active)	2.35% (active)	12.1%	-6.66% (active)	-34.3% (active)	50%	76.6%	14.8%	39.6%	27.4%	5.7% (active)	-69.4% (active)	17.9%
Oc1ccc(/C=C/c2ccc(O)cc2)cc1	56.9%	69.5%	58.9%	80.1%	62.8%	42.7%	88.1%	-11.4% (active)	72.3%	65%	33.3%	101%	46.9%	89.2%	39.1%	55.3%	52%	37.4%	44.4%	76.9%
Cc1ccc(/C=C(\C#N)n2nnc3cc(F)c(F)cc32)cc1	-3.37% (active)	4.34% (active)	33%	12%	-0.406% (active)	23.4%	36.6%	-25.5% (active)	38%	-27.7% (active)	14.6%	5.95% (active)	-15.2% (active)	31.9%	24.4%	21.3%	16.4%	34.7%	-17.6% (active)	39.5%
